Results taken from PubChem BioAssay (NCATS).
Results filed as inconclusive are left out. Calls of active or inactive are those of the source. Calls come from the whole dose curve; as a rule, active = well fitted inhibition curve with a large enough effect; inconclusive = small, poorly fitted or top-dose-only effect; inactive = flat fitted curve, though single readings scatter.

Assays:
CRL-7250 = normal cell line; test: Cytotoxic Profiling of Annotated Libraries Using Quantitative High-Throughput Screening (AID 1296008); conditions: Five cell lines viability, CellTiter-Glo ATP luminescence, 48-72 h; max response: active compounds read low; for max response: % is set by controls: 0 for no effect and ±100 for the full control effect
In short: (§1)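 Cells exposed to compounds for 48 or 72 hr at 37 degrees Celsius. Viability read as ATP-coupled luminescence with CellTiter-Glo after 10 min at room temperature.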

HEK293 = test: as above; conditions: Five cell lines viability, CellTiter-Glo ATP luminescence, 48-72 h; max response: active compounds read low
In short: as §1

HaCat [1] = test: as above; conditions: Five cell lines viability, CellTiter-Glo ATP luminescence, 48-72 h; max response: active compounds read low
In short: as §1

NIH3T3 = test: as above; conditions: Five cell lines viability, CellTiter-Glo ATP luminescence, 48-72 h; max response: active compounds read low
In short: as §1

MCC-13 = test: qHTS assay to identify novel small-molecules to repurpose for Merkel cell carcinoma treatment (AID 1296009); conditions: MCC and control cell lines, CellTiter-Glo viability, 72 h; series mostly up to 46 µM; for activity change, negative = cytotoxicity: % is set by controls: 0 for no effect and ±100 for the full control effect
In short: (§2)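 Cells were treated for 72 hr at 37 degree celsius with compounds in 8- or 11-point dose response. Viability was read by CellTiter-Glo luminescence, normalized to no-cell (cytotoxicity) and DMSO controls.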

PC15 = test: qHTS profiling for inhibitors of Plasmodium falciparum proliferation (AID 504749); conditions: P. falciparum in erythrocytes, SYBR Green DNA, 72 h; series mostly up to 28.7 µM
In short: (§3)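 P. falciparum-infected erythrocytes (0.3% parasitemia, 2.5% hematocrit) incubated with compound 72 h at 37 C, 5% CO2. Parasite DNA detected by SYBR Green after lysis, overnight at room temperature; normalised to 0.29 uM artemisinin and DMSO.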

PC26 = test: as above; conditions: P. falciparum in erythrocytes, SYBR Green DNA, 72 h; series mostly up to 28.7 µM
In short: as §3

PC49 = test: as above; conditions: P. falciparum in erythrocytes, SYBR Green DNA, 72 h; series mostly up to 28.7 µM
In short: as §3

KB-3-1 = test: Cytotoxic Profiling of Annotated Libraries Using Quantitative High-Throughput Screening (AID 1296008); conditions: Five cell lines viability, CellTiter-Glo ATP luminescence, 48-72 h; max response: active compounds read low; for max response: % is set by controls: 0 for no effect and ±100 for the full control effect
In short: as §1

MCC-26 = test: qHTS assay to identify novel small-molecules to repurpose for Merkel cell carcinoma treatment (AID 1296009); conditions: MCC and control cell lines, CellTiter-Glo viability, 72 h; series mostly up to 46 µM; for activity change, negative = cytotoxicity: % is set by controls: 0 for no effect and ±100 for the full control effect
In short: as §2

P93_24 = test: qHTS profiling for inhibitors of Plasmodium falciparum proliferation (AID 504749); conditions: P. falciparum in erythrocytes, SYBR Green DNA, 72 h; series mostly up to 28.7 µM
In short: as §3

P94_40 = test: as above; conditions: P. falciparum in erythrocytes, SYBR Green DNA, 72 h; series mostly up to 28.7 µM
In short: as §3

PAD = test: as above; conditions: P. falciparum in erythrocytes, SYBR Green DNA, 72 h; series mostly up to 28.7 µM
In short: as §3

SC27B = test: as above; conditions: P. falciparum in erythrocytes, SYBR Green DNA, 72 h; series mostly up to 28.7 µM
In short: as §3

TAB113 = test: as above; conditions: P. falciparum in erythrocytes, SYBR Green DNA, 72 h; series mostly up to 28.7 µM
In short: as §3

TAB165 = test: as above; conditions: P. falciparum in erythrocytes, SYBR Green DNA, 72 h; series mostly up to 28.7 µM
In short: as §3

W2 = test: as above; conditions: P. falciparum in erythrocytes, SYBR Green DNA, 72 h; series mostly up to 28.7 µM
In short: as §3

HACAT [2] = test: qHTS assay to identify novel small-molecules to repurpose for Merkel cell carcinoma treatment (AID 1296009); conditions: MCC and control cell lines, CellTiter-Glo viability, 72 h; at 44.8 µM (top of the series) unless noted
In short: as §2

HEK293T = test: as above; conditions: MCC and control cell lines, CellTiter-Glo viability, 72 h; at 44.8 µM (top of the series) unless noted
In short: as §2

TAB109 = test: qHTS profiling for inhibitors of Plasmodium falciparum proliferation (AID 504749); conditions: P. falciparum in erythrocytes, SYBR Green DNA, 72 h; series mostly up to 28.7 µM
In short: as §3
Note: nearly all actives have a fitted effect of over 60% in size.
Potency is the fitted concentration of half-maximal effect.

COc1cccc2c1C(=O)c1c(O)c3c(c(O)c1C2=O)C[C@@](O)(C(=O)CO)C[C@@H]3O[C@H]1C[C@H](N)[C@H](O[C@@H]2CCCCO2)[C@H](C)O1
active: Potency (CRL-7250) 2370 nM | Potency (HEK293) 84.1 nM | Potency (HaCat [1]) 53.1 nM | Potency (NIH3T3) 188 nM | Potency (MCC-13) 3760 nM

CCCC(=O)OC[C@@H](OC(=O)CCC)[C@@H](OC(=O)CCC)[C@H](Cn1c2nc(=O)[nH]c(=O)c-2nc2cc(C)c(C)cc21)OC(=O)CCC
inactive: Potency (PC15) | Potency (PC26) | Potency (PC49) | outcome (CRL-7250) | max response (HaCat [1]) 4.67% | max response (KB-3-1) 23.7% | outcome (NIH3T3) | Potency (MCC-13) | Potency (MCC-26)

CCCCCCCCCCCCCCCCCC(=O)O
inactive: Potency (P93_24) | Potency (P94_40) | Potency (PAD) | Potency (PC15) | Potency (PC26) | Potency (PC49) | Potency (SC27B) | Potency (TAB113) | Potency (TAB165) | Potency (W2) | outcome (HEK293) | outcome (HaCat [1]) | max response (KB-3-1) -8.88% | max response (NIH3T3) -5.96% | outcome (HACAT [2]) | outcome (HEK293T) | Potency (MCC-13) | Potency (MCC-26)

COc1cc(NC(C)CCCN)c2ncccc2c1 (stereo not drawn)
inactive: max response (CRL-7250) 4.62% | outcome (HaCat [1]) | max response (KB-3-1) 20.7% | outcome (NIH3T3) | outcome (HACAT [2])
active: Potency (MCC-13) 16800 nM

Cc1c(C(=O)O)c(O)cc2c1C(=O)c1c(O)c([C@@H]3O[C@H](CO)[C@@H](O)[C@H](O)[C@H]3O)c(O)c(O)c1C2=O
inactive: max response (HEK293) -35.5% | max response (KB-3-1) -19.3% | max response (NIH3T3) -21.1% | Potency (MCC-13) | Potency (MCC-26)

CNC(=O)c1c(I)c(NC(=O)CCCCC(=O)Nc2c(I)c(C(=O)O)c(I)c(C(=O)NC)c2I)c(I)c(C(=O)O)c1I
inactive: max response (CRL-7250) -5.95% | max response (HEK293) -10.9% | max response (NIH3T3) -3.88% | Potency (MCC-13)

COc1cc(CNC(=O)CCCC/C=C/C(C)C)ccc1O
inactive: Potency (P93_24) | Potency (P94_40) | Potency (PAD) | Potency (PC15) | Potency (PC26) | Potency (PC49) | Potency (SC27B) | Potency (TAB109) | Potency (TAB113) | Potency (TAB165) | Potency (W2) | max response (CRL-7250) 3.92% | max response (HEK293) -1.55% | max response (KB-3-1) -0.699% | outcome (KB-3-1) | max response (NIH3T3) -2.4%

COc1ccc(-c2cc(=S)ss2)cc1
inactive: Potency (PC15) | Potency (PC26) | Potency (PC49) | Potency (TAB109) | Potency (W2) | max response (CRL-7250) -2.86% | outcome (HaCat [1]) | max response (KB-3-1) 24% | outcome (NIH3T3) | outcome (HACAT [2]) | Potency (MCC-13) | Potency (MCC-26)

CC(N)C(=O)OC(C)(C)Cc1ccc(Cl)cc1 (stereo not drawn)
inactive: Potency (PAD) | max response (CRL-7250) 4.4% | outcome (HaCat [1]) | max response (KB-3-1) 3.19% | max response (NIH3T3) -1.5% | outcome (HACAT [2]) | Potency (MCC-13)
active: Potency (W2) 4260 nM

O=C(O)Cc1cccc(-c2cc(CCCCCCc3ccc(O[C@H]4O[C@H](CO)[C@@H](O)[C@H](O)[C@@H]4O)c(-c4cccc(CC(=O)O)c4)c3)ccc2O[C@H]2O[C@H](CO)[C@@H](O)[C@H](O)[C@@H]2O)c1
inactive: max response (HEK293) 1.99% | max response (HaCat [1]) -11.5% | outcome (KB-3-1) | max response (NIH3T3) 2.37% | activity change, negative = cytotoxicity (MCC-13) 9.04% [at 0.597 µM]
